Data on 22 compounds can be found in PubChem BioAssay.

Structures are written as SMILES. Unmarked numbers belong to inactive results. The rule behind the calls is not given here.

Pantothenate synthetase (Mycobacterium tuberculosis (strain ATCC 25618 / H37Rv)), sequence (P9WIL5 whole entry, looked up): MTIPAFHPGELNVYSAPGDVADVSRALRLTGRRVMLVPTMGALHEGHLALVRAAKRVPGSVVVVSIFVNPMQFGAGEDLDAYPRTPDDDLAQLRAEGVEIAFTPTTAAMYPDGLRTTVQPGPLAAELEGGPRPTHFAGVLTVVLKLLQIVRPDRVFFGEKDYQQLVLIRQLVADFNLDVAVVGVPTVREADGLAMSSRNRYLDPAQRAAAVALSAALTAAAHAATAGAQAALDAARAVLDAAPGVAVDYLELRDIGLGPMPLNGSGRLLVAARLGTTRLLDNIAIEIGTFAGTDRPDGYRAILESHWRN

This test concerns the target Pantothenate synthetase (Mycobacterium tuberculosis (strain ATCC 25618 / H37Rv)) (UniProt P9WIL5). In words: Recombinant Mtb pantothenate synthetase (PanC) inhibitors, coupled enzyme, confirmatory (AID 375).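 Note: 0% = full reaction with vehicle and 100% = no enzyme background.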 As to conditions: coupled enzyme assay; at 10 µM, stronger effect = higher value.
Consider `CC(C(=O)OCn1nnc2ccccc2c1=O)N1C(=O)c2ccccc2C1=O` (configuration not stated), for which the inhibition (as a rule, the change of the read-out against control, counted positive when it falls) is 0%.
The figure for `Cc1cc2ccccn2c1C(=O)c1ccncc1` is 5%; for `CCN(CC)S(=O)(=O)c1ccc2oc(SCc3ccc(F)cc3)nc2c1` it is 5%.
`CC(C)NC(=O)c1ccccc1NC(=O)CCS(=O)(=O)Cc1ccccc1`: the inhibition was 2%.
Regarding `CCC(CC)C(=O)Nc1cccc(C(=O)NCc2ccco2)c1`, the inhibition is 6%.
Consider `O=C(CN1C(=O)c2ccccc2C1=O)Nc1ccc(S(=O)(=O)NCC2CCCO2)cc1` (configuration not stated), for which the inhibition was 0%.
Turning to `CCn1c(=O)cc(SCC(=O)Nc2cccnc2)c2ccccc21`, the inhibition is 0%.
The figure for `Cc1csc(NC(=O)C(Cc2ccccc2)n2cccc2)n1` (configuration not stated) is 5%; for `CC(C)(C)SCCNC(=O)COc1ccccc1` it is 3%; for `CC(C)(C)OC(=O)N1CCC(C(=O)N[C@H](Cc2ccccc2)C(=O)O)CC1` it is 0%.
The value for `COCCN(C(=O)CCC(=O)Nc1ccccn1)C(C(=O)NC1CCCC1)c1ccc(OC)cc1` (configuration not stated) was 0%; that for `O=S(=O)(NCCc1ccccc1F)c1cccc(S(=O)(=O)N2CCOCC2)c1` was 0%; that for `O=C(c1ccco1)N1CCN(/C(=N/S(=O)(=O)c2cccs2)c2ccccc2Cl)CC1` was 0%.
The value for `Cc1nn(-c2ccccc2)c2sc(C(=O)N3CCOCC3)cc12` was 0%; that for `COc1ccc(CCNS(=O)(=O)c2ccc(C(=O)NCc3ccco3)cc2)cc1OC` was 0%.
In the case of `CC1CN(c2nc3ccccc3nc2C(C#N)C(=O)NCc2ccc3c(c2)OCO3)CC(C)O1` (configuration not stated), the inhibition was 0%.
The value for `Cc1cc(NC(=O)c2cc(-c3ccco3)on2)n(-c2ccccc2)n1` was 0%; that for `CN(C)c1nc(Oc2ccc(=O)n(C)n2)nc(N2CCOCC2)n1` was 0%.
The figure for `Cc1cc(=O)oc2c1c(C)nn2-c1ccc(C(=O)OC(C)C)cc1` is 0%; for `Cc1cc(Cn2ccnc2)c(C)cc1Cn1ccnc1` it is 1%; for `CCOc1ccccc1-n1c(SCC(=O)NC2CCCC2)nnc1-c1ccoc1C` it is 1%.
As to `CC(C)(C)C(=O)Oc1cc(N)n(S(=O)(=O)c2ccccc2)n1`, the inhibition was 0%.
